From PubChem BioAssay AID1963321 (National Center for Advancing Translational Sciences (NCATS), 2024) come the findings set out here.

Structures are written as SMILES. Results filed as inconclusive are left out. Entries that show only a call come without a potency. Calls of active or inactive are those of the source. Calls come from the whole dose curve.

For the experiment, the target named is cAMP-dependent protein kinase catalytic subunit alpha (Homo sapiens) (UniProt P17612). In words: Protein Kinase A (PKA-HiBiT) enzymatic inhibition screen - Functional assay. Conditions: luminescence; series mostly up to 57.5 µM. The method in brief:
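PKA-N-HiBiT enzyme (10 nM final) with 87.5 uM ATP preincubated 30 min at room temperature with compounds. Kemptide substrate then added for 3 h; residual ATP read by Kinase-Glo Plus luminescence, H-89 as positive control.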
In general terms: With HiBiT, luminescence reflects the tagged protein that the partner subunit can reach.
Regarding `Cn1ncc(NC(=O)c2nc(-c3c(F)cccc3F)sc2N)c1N1CC[C@@H](N)[C@H](F)CC1`, the Potency result is “inactive”.
Then `CN1CCN(CCCNc2ncc(Cl)c(-c3cc4c(C(=O)NC5CC5)cccc4s3)n2)CC1`, with “inactive”; and `COc1cc(N2CCC(N3CCN(C)CC3)CC2)ccc1Nc1ncc(Cl)c(Nc2ccccc2P(C)(C)=O)n1`, with “inactive”.
Then `COc1cc(N2CCN(C)CC2)ccc1Nc1nc(N)c(C(=O)c2c(Cl)cccc2Cl)s1`, with “inactive”.
Regarding `CCN1CCN(Cc2ccc(NC(=O)Nc3ccc(Oc4cc(NC)ncn4)cc3)cc2C(F)(F)F)CC1`, the Potency result was “inactive”.
The value for `O=C(c1cccc(Cl)c1F)N1CCN(Cc2cccc(Nc3nccs3)n2)CC1` was “inactive”.
For `NC(=O)c1cccc(-c2cc(Nc3ccc(OC(F)(F)F)cc3)ncn2)c1`, the Potency entry was “inactive”.
In the case of `NC1CCC(Nc2nc(Nc3ccc(C(=O)N4CCCCC4)cc3)c3ncn(-c4cccc(F)c4)c3n2)CC1` (stereo unspecified), the Potency entry was “inactive”.
In the case of `CC(C)CCN1c2nc(Nc3cc(F)c(O)c(F)c3)ncc2N(C)C(=O)C1C` (stereo unspecified), the Potency entry is “inactive”.
In the case of `Cc1sc2c(c1C)C(c1ccc(Cl)cc1)=N[C@@H](CC(=O)Nc1ccc(OCCOCCOCCOCCNc3cccc4c3C(=O)N(C3CCC(=O)NC3=O)C4=O)cc1)c1nnc(C)n1-2` (stereo partly specified), the Potency entry was “inactive”.
With `CNS(=O)(=O)c1ccc2c(c1)/C(=C/c1[nH]c3c(c1CCCN1CCN(C)CC1)CCCC3)C(=O)N2`, the Potency entry is “inactive”.
The value for `Cc1ccccc1-n1c([C@H](C)Nc2nc(N)nc3nc[nH]c23)nc2cccc(C)c2c1=O` was “inactive”; that for `O=C(NCCO)c1cccc(-c2cc(Nc3ccc(OC(F)(F)F)cc3)ncn2)c1` was “inactive”; that for `COc1cc2ncnc(-n3nc(-c4ccccn4)nc3N)c2cc1OC` was “inactive”.
Then `Cc1cccc(/C=N/Nc2cc(N3CCOCC3)nc(OCCc3ccccn3)n2)c1`, with “inactive”; and `C[C@@H]1CCNC(=O)c2cc3ccc(C(=O)Nc4nc5ccccc5n4CCCN(C)C)cc3n21`, with “inactive”; and `CCCS(=O)(=O)Nc1ccc(F)c(C(=O)c2c[nH]c3ncc(Cl)cc23)c1F`, with “inactive”.
The value for `Cc1cc(O)c2c(c1)C(=O)c1cc(O)cc(O)c1C2=O` was “inactive”.
For `Cc1[nH]c(/C=C2\C(=O)Nc3ccc(S(=O)(=O)Cc4c(Cl)cccc4Cl)cc32)c(C)c1C(=O)N1CCC[C@@H]1CN1CCCC1`, the Potency result is “inactive”.
Then `CCn1c(=O)c(-c2ccc(Cl)cc2Cl)cc2cnc(Nc3ccc(N4CCNCC4)c(F)c3)nc21`, with “inactive”; and `CCCCNc1ncc2c(-c3ccc(S(=O)(=O)N4CCOCC4)cc3)nn(C3CCC(O)CC3)c2n1` (stereo unspecified), with “inactive”; and `Cc1cc(Nc2cc(N3CCN(C)CC3)nc(Sc3ccc(NC(=O)C4CC4)cc3)n2)n[nH]1`, with “inactive”.
The value for `COc1ccc(S(=O)(=O)N(C(C)=O)c2ccccc2/C=C/c2cc[n+]([O-])cc2)cc1` was “inactive”; that for `C=CC(=O)N1CCC(Oc2cc3c(Nc4ccc(Cl)c(Cl)c4F)ncnc3cc2OC)CC1` was “inactive”.
Then `C[C@@H](NC(=O)c1ncnc(N)c1Cl)c1ncc(C(=O)Nc2cc(C(F)(F)F)c(Cl)cn2)s1`, with “inactive”.
Take `O=S(=O)(/N=C/c1c(O)ccc2ccccc12)c1cccs1`: the Potency entry is “inactive”.
Consider `Nc1ncccc1-c1nc2ccc(-c3ccccc3)nc2n1-c1ccc(C2(N)CCC2)cc1`, for which the Potency result is “inactive”.
For the compound `O=c1c(O)c(-c2ccc(O)c(O)c2)oc2cc(O)cc(O)c12`, the Potency result is “inactive”.
Then `COc1ccccc1-c1c[nH]c2ncc(-c3cncc(C(=O)N(C)C)c3)cc12`, with “inactive”; and `COc1cc2c(N3CCN(C(=O)Nc4ccc(OC(C)C)cc4)CC3)ncnc2cc1OCCCN1CCCCC1`, with “inactive”; and `CN1CCN(c2ccc(Nc3ncc4cc(C#N)c(=O)n(C5CCCC5)c4n3)cc2)CC1`, with “inactive”.
The value for `CN(c1ncccc1CNc1nc(Nc2ccc3c(c2)CC(=O)N3)ncc1C(F)(F)F)S(C)(=O)=O` was 24.3 µM (active); that for `CN1CCN(C2CCC(n3cc(-c4ccc(Oc5ccccc5)cc4)c4c(N)ncnc43)CC2)CC1` (stereo unspecified) was “inactive”; that for `Cc1c(Cl)cccc1S(=O)(=O)Nc1nc(NCCc2ccccc2)nc2c1CN(Cc1ccccc1)CC2` was “inactive”.
The value for `Cc1cn(-c2cccc(NC(=O)c3ccc(C)c(Nc4nccc(-c5cccnc5)n4)c3)c2)cn1` was “inactive”; that for `C=CC(=O)N1CCC[C@@H](n2nc(-c3cccc(C(=O)Nc4ccc(C(C)C)c(C)c4)c3)c3c(N)ncnc32)C1` was “inactive”.
